Several values for one entry are separate records, joined by “and”; a condition that tells them apart may be missing. Equal values may be shown once. Inconclusive results are not listed. Unmarked numbers belong to inactive results. The call rests on the fitted dose curve; in most records, active means well fitted inhibition curve with a large enough effect; inconclusive means small, poorly fitted or top-dose-only effect; inactive means flat fitted curve, though single readings scatter.
Each molecule was assayed on KB-3-1 (assay: Cytotoxic Profiling of Annotated Libraries Using Quantitative High-Throughput Screening (AID 1296008; further: nearly all actives have a fitted effect of over 60% in size)). Conditions: Five cell lines viability, CellTiter-Glo ATP luminescence, 48-72 h; max response: hits give low values.
Excerpt: Cell-based phenotypic screening is a commonly used approach to discover biological pathways, novel drug targets, chemical probes and high-quality hit-to-lead molecules. Many hits identified from high-throughput screening campaign are ruled out through a series of follow-up potency, selectivity/specificity, and cytotoxicity assays. Prioritization of molecules with little or no cytotoxicity for a more in-depth downstream evaluation influence the future direction of projects, so cytotoxicity profiling of the screening libraries at early stage is essential for increasing the likelihood of candidate success. […] For the annotated library, we also examined the primary targets and mechanistic pathways regularly associated with cell death. To our knowledge, this is the first study to use high-throughput screening to profile large libraries for cytotoxicity assessment in both normal and cancer cell lines. In summary, the results generated here constitutes a valuable resource for the scientific community and provides insight on identifying cytotoxic compounds with particular mechanisms of action, and prioritizing compounds with suitable cytotoxicity profile for further evaluation.
A pintool (Kalypsys) was used to transfer 23 nL of compound solution to the 1536-well assay plates. After 48 or 72 hr incubation at 37 degree Celsius, 5% CO2 and 95% humidity, 2.5 uL of CellTiter-Glo (Promega) was dispensed into each well using a dispenser (Aspect Automation, St. Paul, MN) with solenoid valves (Lee Valves, Westbrook CT). Plates were left at room temperature for 10 min before imaging the ATP-coupled luminescence using a ViewLux microplate imager (PerkinElmer, Waltham, MA).
On the % scale 0 is the no-effect control and ±100 the full control effect.

| Compound | max response |
| --- | --- |
| CCNC(=O)NCc1cccc(Cl)c1 | 2.4% |
| CCCCCCCCCCCCCCCCO | 19% |
| Cl/C(=C\n1cncn1)c1ccc(Cl)cc1Cl | 25.3% |
| CN1CCN(CCC(=O)N2c3ccccc3Sc3ccc(C(F)(F)F)cc32)CC1 | 5.81% |
| Nc1ccc(C(=O)NCC(=O)O)cc1 | 28.3% |
| c1ccc(CC2=NCCN2)cc1 | -6.13% |
| Cc1ccccc1OCC(O)CO (stereo not given) | 1.58% |
| COP(=O)(OC)OC(c1ccc(Cl)cc1)P(=O)(OC)OC (stereo not given) | 0.95% |
| CCCc1ncc(C[n+]2ccccc2C)c(N)n1 | 2.61% |
| CC(=O)NC(=O)c1ccccc1O | -3.04% |
| CC(O)Cn1cnc2c1c(=O)n(C)c(=O)n2C (stereo not given) | 13.1% |
| CCCCC(CC)COC(=O)/C=C/c1ccc(OC)cc1 (stereo not given) | 15% |
| COc1cc(C(=O)NCc2ccc(OCCN(C)C)cc2)cc(OC)c1OC | -11.1% |
| Cn1c(=O)c2[nH]c(Br)nc2n(C)c1=O | -9.6% |
| O=C1[C@H](CC[C@H](O)c2ccc(F)cc2)[C@@H](c2ccc(O)cc2)N1c1ccc(F)cc1 | -8.72% and 5.64% |
| NC(=O)C1(N2CCCCC2)CCN(CCCC(=O)c2ccc(F)cc2)CC1 | 5.68% |
| CCN1CCN(C(=O)N[C@@H](C(=O)N[C@@H]2C(=O)N3C(C(=O)O)=C(CSc4nnnn4C)CS[C@H]23)c2ccc(O)cc2)C(=O)C1=O | -4.94% |
| C#C[C@]1(O)CC[C@H]2[C@@H]3CCC4=Cc5oncc5C[C@]4(C)[C@H]3CC[C@@]21C | -24% |
| CN1CCN(c2cc3c(cc2F)c(=O)c(C(=O)O)cn3-c2ccc(F)cc2)CC1 | -5.32% |
| O=C(CCN1CCN2CCCC2C1)N1c2ccccc2Sc2ccc(Cl)cc21 (stereo not given) | 7.31% |

| Compound | max response |
| --- | --- |
| C[N+]1(C)CCC(=C(c2ccccc2)c2ccccc2)CC1 | 3.66% |
| COc1ccc(C(=O)c2ccccc2)c(O)c1 | -18.9% |
| Cc1ncc(CO)c(C=O)c1O | 3.7% |
| O=C(O)CCNC(=O)c1ccccc1 | -6.01% |
| C/C=C/c1ccc(O)c(OC)c1 | -3.67% |
| O=C(c1ccc(F)cc1)C1CCN(CCn2c(=S)[nH]c3ccccc3c2=O)CC1 | 8.09% |
| Cc1cccc(C)c1NC(=O)CN1CCCCCC1 | 2.19% |
| CNCCCCOc1ccccc1Cc1ccccc1 | 9.62% |
| CCCCNC(=O)NS(=O)(=O)c1ccc(N)cc1 | 10% |
| CC1(C)OC[C@@H]2O[C@@]3(C(=O)O)OC(C)(C)O[C@H]3[C@@H]2O1 | -15.5% |
| C#C[C@]1(O)CC[C@H]2[C@@H]3CCC4=CC(=O)CC[C@@H]4[C@H]3CC[C@@]21CC | -1.4% |
| CCCCCCCCCCCCCCC[C@H](O)[C@@H](N)CO | -4.68% |
| NCCNc1cccc2ccccc12 | -12.5% |
| CN1CCc2cccc3c2[C@H]1Cc1ccc(O)c(O)c1-3 | 10.6% |
| CCCCCCCCCCCCSCCOCCO | 1.68% |
| CC(=O)NO | 15.6% |
| CC(=O)NCCCCCC(=O)O | 0.772% |
| Nc1ccc(S(=O)(=O)NCc2ccccc2)cc1 | -2.49% |
| CC(C)[C@@H]1CC[C@@H](C)CC1=O | -7.81% |
| CC(C)CCCC(C)N (stereo not given) | 22% |

Source: PubChem BioAssay (NCATS)
